Bioassay records from PubChem BioAssay.
FBW7 activator = human FBW7 E3 ligase activation, primary screen | Q969H0 | AlphaScreen FBW7–phospho-cyclin E peptide binding, activator screen | normalized activity (activation), % at 26.1 µM | 650,000 tested, 0.13% active; in the data active = normalized activity above about 1.9%;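 also: purified mutant Fbw7 with reduced substrate affinity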
Target sequence (Q969H0 whole entry, looked up): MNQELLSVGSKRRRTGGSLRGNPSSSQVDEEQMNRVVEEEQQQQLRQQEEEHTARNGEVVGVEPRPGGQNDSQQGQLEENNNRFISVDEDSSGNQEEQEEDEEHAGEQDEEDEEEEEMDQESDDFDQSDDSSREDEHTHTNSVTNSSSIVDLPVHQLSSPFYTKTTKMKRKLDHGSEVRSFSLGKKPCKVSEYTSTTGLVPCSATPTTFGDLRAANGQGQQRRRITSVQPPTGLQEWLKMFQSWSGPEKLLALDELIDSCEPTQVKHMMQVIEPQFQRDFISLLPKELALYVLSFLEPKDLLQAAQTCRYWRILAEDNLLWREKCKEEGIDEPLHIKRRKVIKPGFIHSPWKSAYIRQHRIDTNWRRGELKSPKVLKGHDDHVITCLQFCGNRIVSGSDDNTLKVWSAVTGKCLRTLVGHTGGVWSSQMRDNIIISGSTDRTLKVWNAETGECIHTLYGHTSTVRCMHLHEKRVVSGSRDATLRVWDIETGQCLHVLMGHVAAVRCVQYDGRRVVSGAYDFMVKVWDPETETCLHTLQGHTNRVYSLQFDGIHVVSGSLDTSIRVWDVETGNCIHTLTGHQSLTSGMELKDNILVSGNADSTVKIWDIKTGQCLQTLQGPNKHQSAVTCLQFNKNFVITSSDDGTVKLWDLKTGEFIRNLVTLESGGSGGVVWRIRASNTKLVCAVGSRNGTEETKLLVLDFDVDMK
MITF inh = blocks human microphthalmia-associated transcription factor | inhibition, % at 2.6 µM | O75030 | AID 1259374 | 650,000 tested, 0.91% active | AlphaScreen MITF homodimerization, bead proximity signal; in the data active = inhibition above about 50%;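 also: 0% = vehicle wells with protein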
GPR151 ag = human GPR151 activation; PathHunter beta-arrestin GPR151 cells, luminescence; activation, % at 11.2 µM; 650,000 tested, 1% active; in the data active = activation above about 4.9%;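 also: 0% = median of compound wells and 100% = cells with positive control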
TEAD-YAP inh = TEAD-YAP interaction inhibition; 640,000 tested, 1.4% active; HEK-TIYL cells, TEAD-Gal4/YAP UAS-luciferase luminescence; inhibition, % at 9.12 µM; in the data active = inhibition above about 32%;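 also: 0% = median of test compound wells and 100% = reference inhibitor wells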
GPR151 conf act = human GPR151 activation, confirmation screen; shares compounds with GPR151 ag; activation, % at 11.2 µM; GPR151 PathHunter beta-arrestin cells, luminescence, 90 min; % of EA-reagent control over plate median; 6,700 tested, under 10 active; AID 1508609;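 active = mean percent activation across replicates above the confirmation screen cutoff of 4.91%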
GPR119 counter = counter-screen for GPR151 activators: effect on human GPR119 | shares compounds with GPR151 ag | GPR119 PathHunter beta-arrestin cells, luminescence, 90 min; 0 = compound-well median, 100 = enzyme-acceptor control | activation, % at 11.2 µM | 6,700 tested, 0.3% active;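 active = mean percent activation in the counterscreen above 29.09%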;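 also: counterscreen on off-target GPR119 to flag nonselective hits from the GPR151 activator screen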
* = called active by the depositor. Hits are enriched below; roughly 3.5% of the tested compounds scored in any of these assays.

Results for Oc1c(C(Nc2ccccn2)c2cccc(F)c2)ccc2cccnc12 (configuration not stated) ?
FBW7 activator: 0; MITF inh: 0; GPR151 ag: 0; TEAD-YAP inh: 21

What do the screens show for `CC1=C(C(N)=O)C(c2ccc(OCc3ccccc3)cc2)n2nc(CCCO)nc2N1` (configuration not stated)?
FBW7 activator: 0; MITF inh: 14; GPR151 ag: -1; TEAD-YAP inh: 13

What do the screens show for `COC(=O)c1ccc2c(c1)C(C)(C)C1(C=Cc3cc([N+](=O)[O-])ccc3O1)N2C` (configuration not stated)?
FBW7 activator: 0; MITF inh: 10; GPR151 ag: 5.3*; TEAD-YAP inh: 3; GPR151 conf act: 1; GPR119 counter: 10

Results for C/C(=N\NC(=O)c1cc(-c2cccs2)[nH]n1)c1ccc(O)cc1 ?
FBW7 activator: 0; MITF inh: -10; GPR151 ag: -1; TEAD-YAP inh: -6

What do the screens show for `COc1ccc(/C=C/c2nc(-c3cccnc3)no2)cc1OC`?
FBW7 activator: 0; MITF inh: -2; GPR151 ag: 8.7*; TEAD-YAP inh: -66; GPR151 conf act: 0; GPR119 counter: -15

Results for COc1ccc(C)cc1NC(=O)N1CCC(CO)(CC2CCCCO2)CC1 (configuration not stated) ?
FBW7 activator: 0; MITF inh: 6; GPR151 ag: 0; TEAD-YAP inh: 4

What do the screens show for `N#Cc1c(NC(=O)c2cccs2)sc2c1CCCCC2`?
FBW7 activator: 0; MITF inh: -5; GPR151 ag: -2; TEAD-YAP inh: 22

Results for COc1ccc(CCNC(=O)c2cnc(Nc3ccc4ncccc4c3)s2)cc1 ?
FBW7 activator: 0; MITF inh: 7; GPR151 ag: -1; TEAD-YAP inh: 25

What do the screens show for `COc1ccc2oc(=O)c(N(C)S(=O)(=O)c3ccc(C)cc3)cc2c1`?
FBW7 activator: 0; MITF inh: 15; GPR151 ag: 5.1*; TEAD-YAP inh: 2; GPR151 conf act: -1; GPR119 counter: -2

What do the screens show for `COc1cc2[nH]c(=O)n(CCCC(=O)NCc3ccccc3Cl)c(=O)c2cc1OC`?
FBW7 activator: 0; MITF inh: 0; GPR151 ag: 6.8*; TEAD-YAP inh: -12; GPR151 conf act: 1; GPR119 counter: 4

Results for O=C(CN(CC1CCCO1)C(=O)CCC(=O)Nc1nccs1)NCc1ccccc1 (configuration not stated) ?
FBW7 activator: 0; MITF inh: 0; GPR151 ag: 9.4*; TEAD-YAP inh: 2; GPR151 conf act: 1; GPR119 counter: 4

What do the screens show for `Nc1c(C(=O)c2ccc(Br)cc2)sc2nc(N3CCOCC3)c3c(c12)CCCC3`?
FBW7 activator: 0; MITF inh: -9; GPR151 ag: 1; TEAD-YAP inh: 2

How did c1ccc(-c2noc(CCC3CCCC3)n2)cc1 do in these assays?
FBW7 activator: 0; MITF inh: 1; GPR151 ag: 12*; TEAD-YAP inh: 0; GPR151 conf act: -1; GPR119 counter: -8

What do the screens show for `COc1ccc(S(=O)(=O)n2nc(C)cc2C)cc1`?
FBW7 activator: 1; MITF inh: -1; GPR151 ag: 5.0*; TEAD-YAP inh: 0; GPR151 conf act: 0; GPR119 counter: -3

Results for N#Cc1cccc(-c2cccc3ccc(N4CCNCC4)nc23)c1 ?
FBW7 activator: 1; MITF inh: 15; GPR151 ag: 0; TEAD-YAP inh: -5

What do the screens show for `COc1ccc(C2=NN(c3ccccc3)C(=O)/C2=C\c2ccc(OC)cc2OC)cc1`?
FBW7 activator: 0; MITF inh: -1; GPR151 ag: 0; TEAD-YAP inh: -3

What do the screens show for `C=CCn1cc(/C=c2\sc3n(c2=O)C(c2ccc(OC)cc2)C(C(=O)OCC)=C(C)N=3)c2ccccc21` (configuration not stated)?
FBW7 activator: 0; MITF inh: -8; GPR151 ag: 5.0*; TEAD-YAP inh: -2; GPR151 conf act: -1; GPR119 counter: -18

Results for CC(=O)c1nc2ccccc2n1S(=O)(=O)c1ccc(Cl)cc1 ?
FBW7 activator: 0; MITF inh: 1; GPR151 ag: 5.2*; TEAD-YAP inh: -1; GPR151 conf act: -1; GPR119 counter: -13

How did Cn1cccc1/C=C1\SC(=S)NC1=O do in these assays?
FBW7 activator: 0; MITF inh: 11; GPR151 ag: 5.1*; TEAD-YAP inh: -2; GPR151 conf act: 0; GPR119 counter: -6

What do the screens show for `Cc1ccc(C2=NN(C(=O)c3ccco3)C(O)(C(F)(F)F)C2)cc1` (configuration not stated)?
FBW7 activator: 0; MITF inh: 2; GPR151 ag: -2; TEAD-YAP inh: -9

What do the screens show for `CCn1cc(NC(=O)N(C)CCO)c2ccccc21`?
FBW7 activator: 0; MITF inh: -8; GPR151 ag: 0; TEAD-YAP inh: -4

Results for COC(=O)CN(c1ccc(I)cc1)S(=O)(=O)c1ccccc1 ?
FBW7 activator: 0; MITF inh: 3; GPR151 ag: 0; TEAD-YAP inh: 1

Results for CC1=C(C(=O)OC2CCCC2)C(c2cccc(F)c2)C2=C(CC(c3cccs3)CC2=O)N1 (configuration not stated) ?
FBW7 activator: 0; MITF inh: -3; GPR151 ag: 1; TEAD-YAP inh: 31

What do the screens show for `O=C(COc1ccc(Cl)cc1Cl)N/N=C\c1ccc([N+](=O)[O-])s1`?
FBW7 activator: 0; MITF inh: 7; GPR151 ag: 5.7*; TEAD-YAP inh: 10; GPR151 conf act: -1; GPR119 counter: -12

How did COCC(=O)n1nc(NCc2ccc(OC)cc2)nc1NCc1ccc(OC)cc1 do in these assays?
FBW7 activator: 0; MITF inh: -16; GPR151 ag: 3; TEAD-YAP inh: 4

Results for Cc1cccn2c(CN(C)CCC3CCOCC3)c(C(=O)N(C)CCc3ccccc3)nc12 ?
FBW7 activator: 0; MITF inh: 2; GPR151 ag: 6.2*; TEAD-YAP inh: 5; GPR151 conf act: 0; GPR119 counter: -4

What do the screens show for `O=C(Nc1cc(C(F)(F)F)cc(C(F)(F)F)c1)C1CC1`?
FBW7 activator: 0; MITF inh: 12; GPR151 ag: 10*; TEAD-YAP inh: 4; GPR151 conf act: -1; GPR119 counter: -22

How did Cn1c(NC(=O)c2ccco2)c(-c2cccs2)c(=O)c2ccccc21 do in these assays?
FBW7 activator: 0; MITF inh: 7; GPR151 ag: 6.6*; TEAD-YAP inh: 6; GPR151 conf act: 0; GPR119 counter: -3

What do the screens show for `COc1ccc(C)cc1NC(=O)c1sc2nc(C)nc(N3CCCCC3C)c2c1C` (configuration not stated)?
FBW7 activator: 0; MITF inh: -6; GPR151 ag: 0; TEAD-YAP inh: -7
